Experimental data: PubChem BioAssay (NCI)
This is part of a sample that, as a whole, favours compounds with a hit. Of some 79,000 tested, about 15% had one in any assay. Unmarked numbers belong to inactive results. The source made the active and inactive calls. No stated cut-off is given here; in the data, active means growth inhibition above about 70%; inactive means the rest.

How the values were obtained:
[1] = NCI Yeast Anticancer Drug Screen. Data for the rad52 strain (AID 147);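 further: 0% = growth of vehicle-treated control cultures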; conditions: S. cerevisiae rad52 mutant growth inhibition, stronger effect = higher value
How it was run: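 Genetically altered yeast (DNA damage repair defect) treated with compound; inhibition calculated relative to vehicle.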

[2] = NCI Yeast Anticancer Drug Screen. Data for the wt1 strain (AID 149);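 further: 0% = growth of vehicle-treated wt1 cultures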; conditions: S. cerevisiae wt1 strain (SPY 50644) growth inhibition, stronger effect = higher value
How it was run: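 Growth inhibition read against vehicle controls after compound exposure of the wt1 yeast strain.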

[3] = NCI Yeast Anticancer Drug Screen. Data for the mgt1 strain (AID 153); conditions: S. cerevisiae mgt1 mutant growth inhibition, stronger effect = higher value
How it was run: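 Read-out: yeast growth inhibition vs vehicle control. Strain mgt1, drawn from a panel altered in DNA damage repair or cell cycle control.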

[4] = NCI Yeast Anticancer Drug Screen. Data for the rad50 strain (AID 155);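 further: 0% = growth of vehicle-only cultures of the same strain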; conditions: S. cerevisiae rad50 strain growth inhibition, stronger effect = higher value
How it was run: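 Readout: growth inhibition relative to vehicle-treated cultures. Compound exposure was carried out in a genetically defined yeast strain deficient in DNA damage repair.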

[5] = NCI Yeast Anticancer Drug Screen. Data for the mec2-1 strain (AID 157); conditions: S. cerevisiae mec2-1 strain, stronger effect = higher value
How it was run: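 Cells of the genetically defined mec2-1 yeast strain are incubated with test compound. Inhibition of growth is calculated against vehicle-treated controls.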

[6] = NCI Yeast Anticancer Drug Screen. Data for the rad14 strain (AID 159);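 further: 0% = growth of vehicle-treated control cultures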; conditions: S. cerevisiae rad14 strain growth inhibition, stronger effect = higher value
How it was run: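 Growth inhibition vs vehicle controls; genetically altered yeast strain (DNA damage repair defect) treated with test compounds.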

[7] = NCI Yeast Anticancer Drug Screen. Data for the sgs1 mgt1 strain (AID 161);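 further: 0% = growth of cultures given vehicle only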; conditions: S. cerevisiae sgs1 mgt1 strain, stronger effect = higher value
How it was run: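 Genetically altered yeast, compound exposure, growth inhibition relative to vehicle.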

[8] = NCI Yeast Anticancer Drug Screen. Data for the CLN2oe strain (AID 163);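 further: 0% = growth of vehicle-only control cultures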; conditions: S. cerevisiae CLN2oe strain, stronger effect = higher value
How it was run: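 Strain altered in cell-cycle control, incubated with compound; growth compared to solvent-treated controls.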

[9] = NCI Yeast Anticancer Drug Screen. Data for the cln2 rad14 strain (AID 165);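 further: 0% = growth equal to vehicle treated cultures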; conditions: S. cerevisiae cln2 rad14 strain, stronger effect = higher value
How it was run: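 The screen exposed genetically defined yeast (cln2 rad14) to test compounds and scored growth inhibition relative to vehicle-treated controls.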

[10] = NCI Yeast Anticancer Drug Screen. Data for the bub3 strain (AID 167); conditions: S. cerevisiae bub3 mutant strain, stronger effect = higher value
How it was run: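 Readout: yeast growth inhibition, expressed relative to vehicle-only wells. The test organism is a mutant strain from a panel with lesions in DNA repair or checkpoint genes.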

[11] = NCI Yeast Anticancer Drug Screen. Data for the wt2 strain (AID 169);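 further: 0% = growth of vehicle-treated yeast cultures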; conditions: S. cerevisiae wt2 strain growth inhibition, stronger effect = higher value
How it was run: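 Steps: yeast strain treated with compound; growth recorded; inhibition calculated relative to cultures given vehicle alone.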

[12] = NCI Yeast Anticancer Drug Screen. Data for the mlh1 strain (AID 171);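 further: 0% = growth of vehicle-treated control cultures of the same strain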; conditions: S. cerevisiae mlh1 strain growth inhibition, stronger effect = higher value
How it was run: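 Yeast screen: mutant strain plus compound, growth scored against vehicle control wells.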

[13] = NCI Yeast Anticancer Drug Screen. Data for the sgs1 strain (AID 173);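 further: 0% = growth of vehicle-only control cultures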; conditions: S. cerevisiae sgs1 mutant, stronger effect = higher value
How it was run: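 Inhibition of yeast growth served as the measure. The mutant strain was treated with each compound, and growth was normalised to cultures receiving vehicle alone.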

[14] = NCI Yeast Anticancer Drug Screen. Data for the mlh1 rad18 strain (AID 175); conditions: S. cerevisiae mlh1 rad18 strain growth inhibition, stronger effect = higher value
How it was run: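 Compound-treated yeast growth, normalised to vehicle controls. Strain bears defined DNA repair mutations.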

[15] = NCI Yeast Anticancer Drug Screen. Data for the rad18 strain (AID 177); conditions: S. cerevisiae rad18 mutant growth inhibition, stronger effect = higher value
How it was run: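 Inhibition values reflect reduced yeast growth compared with vehicle-treated controls, using a strain engineered with a DNA damage repair defect.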

[16] = at 5.0 µM (retest, dose inferred, filed as 0.5)
[17] = at 50.0 µM (retest, dose inferred, filed as 5.0)

## CCC#CCCCOC(=O)c1cc([N+](=O)[O-])cc([N+](=O)[O-])c1
[1]; at 1.2 µM
  growth inhibition: -3%
[1]; at 3.7 µM
  growth inhibition: -4%
[1]; at 11.0 µM
  growth inhibition: 2%
[1]; at 33.0 µM
  growth inhibition: 81% (active)
[1]; at 100.0 µM
  growth inhibition: 98% (active)
[2]; at 1.2 µM
  growth inhibition: -6%
[2]; at 3.7 µM
  growth inhibition: -8%
[2]; at 11.0 µM
  growth inhibition: -10%
[2]; at 33.0 µM
  growth inhibition: 66%
[2]; at 100.0 µM
  growth inhibition: 99% (active)
[3]; at 1.2 µM
  growth inhibition: -5%
[3]; at 3.7 µM
  growth inhibition: -8%
[3]; at 11.0 µM
  growth inhibition: -4%
[3]; at 33.0 µM
  growth inhibition: 93% (active)
[3]; at 100.0 µM
  growth inhibition: 99% (active)
[4]; at 1.2 µM
  growth inhibition: -4%
[4]; at 3.7 µM
  growth inhibition: -6%
[4]; [16]
  growth inhibition: 6%
[4]; at 11.0 µM
  growth inhibition: 0%
[4]; at 33.0 µM
  growth inhibition: 87% (active)
[4]; [17]
  growth inhibition: 97% (active)
[4]; at 50.0 µM
  growth inhibition: 99.2% (active)
[4]; at 100.0 µM
  growth inhibition: 98% (active)
[5]; at 1.2 µM
  growth inhibition: -6%
[5]; at 3.7 µM
  growth inhibition: -2%
[5]; [16]
  growth inhibition: 7%
[5]; at 11.0 µM
  growth inhibition: 2%
[5]; at 33.0 µM
  growth inhibition: 83% (active)
[5]; [17]
  growth inhibition: 99% (active)
[5]; at 50.0 µM
  growth inhibition: 99.3% (active)
[5]; at 100.0 µM
  growth inhibition: 99% (active)
[6]; at 1.2 µM
  growth inhibition: -5%
[6]; at 3.7 µM
  growth inhibition: -6%
[6]; at 11.0 µM
  growth inhibition: 1%
[6]; at 33.0 µM
  growth inhibition: 79% (active)
[6]; at 100.0 µM
  growth inhibition: 99% (active)
[7]; [16]
  growth inhibition: 10%
[7]; [17]
  growth inhibition: 99% (active)
[7]; at 50.0 µM
  growth inhibition: 99.6% (active)
[8]; at 1.2 µM
  growth inhibition: -5%
[8]; at 3.7 µM
  growth inhibition: -11%
[8]; at 11.0 µM
  growth inhibition: -19%
[8]; at 33.0 µM
  growth inhibition: 44%
[8]; at 100.0 µM
  growth inhibition: 99% (active)
[9]; [16]
  growth inhibition: -7%
[9]; [17]
  growth inhibition: 94% (active)
[9]; at 50.0 µM
  growth inhibition: 97.7% (active)
[10]; at 1.2 µM
  growth inhibition: -10%
[10]; at 3.7 µM
  growth inhibition: -7%
[10]; [16]
  growth inhibition: 4%
[10]; at 11.0 µM
  growth inhibition: -6%
[10]; at 33.0 µM
  growth inhibition: 52%
[10]; [17]
  growth inhibition: 97% (active)
[10]; at 50.0 µM
  growth inhibition: 99.5% (active)
[10]; at 100.0 µM
  growth inhibition: 98% (active)
[11]; at 1.2 µM
  growth inhibition: -7%
[11]; at 3.7 µM
  growth inhibition: -10%
[11]; at 11.0 µM
  growth inhibition: 4%
[11]; at 33.0 µM
  growth inhibition: 98% (active)
[11]; at 100.0 µM
  growth inhibition: 99% (active)
[12]; at 1.2 µM
  growth inhibition: -2%
[12]; at 3.7 µM
  growth inhibition: 0%
[12]; at 11.0 µM
  growth inhibition: 8%
[12]; at 33.0 µM
  growth inhibition: 91% (active)
[12]; at 100.0 µM
  growth inhibition: 99% (active)
[13]; at 1.2 µM
  growth inhibition: -1%
[13]; at 3.7 µM
  growth inhibition: 3%
[13]; at 11.0 µM
  growth inhibition: 23%
[13]; at 33.0 µM
  growth inhibition: 98% (active)
[13]; at 100.0 µM
  growth inhibition: 99% (active)
[14]; [16]
  growth inhibition: 13%
[14]; [17]
  growth inhibition: 99% (active)
[14]; at 50.0 µM
  growth inhibition: 99.2% (active)
[15]; at 1.2 µM
  growth inhibition: -3%
[15]; at 3.7 µM
  growth inhibition: 4%
[15]; at 11.0 µM
  growth inhibition: 20%
[15]; at 33.0 µM
  growth inhibition: 94% (active)
[15]; at 100.0 µM
  growth inhibition: 99% (active)
